Measurements: PubChem BioAssay (NCATS)
Inconclusive results are not listed. Calls of active or inactive are those of the source. Calls come from the whole dose curve; as a rule, active = well fitted inhibition curve with a large enough effect; inconclusive = small, poorly fitted or top-dose-only effect; inactive = flat fitted curve, though single readings scatter.

Test system: not listed separately
Assay: qHTS drug screen for cell cycle checkpoint inhibitors in PARPi-resistant BRCA-mutant ovarian cancer cell lines. (AID 1963452)
Conditions: PEO1/OlaR viability, CellTiter-Glo luminescence, 96 h; measured here: PEO4 Z-AUC; stronger effect = lower value
How it was run: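 PEO1, PEO4 and PEO1/OlaR ovarian cancer cells, 600 per well, exposed 96 h at 37C to a dilution series. Viability read by CellTiter-Glo luminescence, normalized to DMSO and empty wells; activity summarized as Z-AUC.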

| Structure (SMILES) | Z-AUC |
| --- | --- |
| CN1CC(=O)N2[C@H](c3ccc4c(c3)OCO4)c3[nH]c4ccccc4c3C[C@@H]2C1=O | 0.783 |
| O=[N+]([O-])c1cncn1CCN1CCOCC1 | 1.02 |
| C[C@H]1C[C@@H]2[C@H]([C@@H](O)C[C@@]3(C)[C@H]2CC[C@]3(O)C(=O)CO)[C@@]2(C)C=CC(=O)C=C12 | -1.34 |
| CC(C)N(CCC(=O)c1ccc2ccccc2c1)Cc1ccccc1 | -0.853 |
| CCN(CC)CCOc1ccc(/C(=C(\Cl)c2ccccc2)c2ccccc2)cc1 | -0.613 |
| CC1c2ccccc2CN1NC(=O)c1ccc(Cl)c(S(N)(=O)=O)c1 (configuration not stated) | 0.911 |
| CCCCCCOC(=O)NC(=N)c1ccc(NCc2nc3cc(C(=O)N(CCC(=O)OCC)c4ccccn4)ccc3n2C)cc1 | 0.615 |
| CCC1=C[C@@H]2CN(C1)Cc1c([nH]c3ccccc13)[C@@](C(=O)OC)(c1cc3c(cc1OC)N(C)[C@H]1[C@@](O)(C(=O)OC)[C@H](OC(C)=O)[C@]4(CC)C=CCN5CC[C@]31[C@@H]54)C2 | -1.04 |
| CC1(C)O[C@@H]2C[C@H]3[C@@H]4CCC5=CC(=O)C=C[C@]5(C)[C@@]4(F)[C@@H](O)C[C@]3(C)[C@]2(C(=O)CO)O1 | 0.813 |
| O=C(O)C(=O)Nc1cccc(-c2nn[nH]n2)c1 | 0.459 |
| CCOC(=O)O[C@]1(C(=O)OCCl)CC[C@H]2[C@@H]3CCC4=CC(=O)C=C[C@]4(C)[C@H]3[C@@H](O)C[C@@]21C | 1.23 |
| O=C(O)[C@H](O)[C@@H](O)[C@H](O[C@@H]1O[C@H](CO)[C@H](O)[C@H](O)[C@H]1O)[C@H](O)CO | 1.21 |
| O=C(Nc1ccc(S(=O)(=O)N2CCOCC2)cc1)c1cc(Cl)ccc1NS(=O)(=O)c1ccc(Cl)s1 | 1.36 |
| COc1c(C)c2c(c(O)c1C/C=C(\C)CCC(=O)OCCN1CCOCC1)C(=O)OC2 | 0.906 |
| CC1(C)O[C@@H]2C[C@H]3[C@@H]4C[C@H](F)C5=CC(=O)C=C[C@]5(C)[C@@]4(F)[C@@H](O)C[C@]3(C)[C@]2(C(=O)CO)O1 | -0.582 |
| O=[N+]([O-])c1ccc(-c2nc(-c3ccc(F)cc3)c(-c3ccncc3)[nH]2)cc1 | 0.382 |
| C[C@H]1C[C@H]2[C@@H]3CCC4=CC(=O)C=C[C@]4(C)[C@H]3C(=O)C[C@]2(C)[C@@]1(O)C(=O)CO | 0.786 |
| CNC[C@H](O)[C@@H](O)[C@H](O)[C@H](O)CO | 0.238 |
| O=[N+]([O-])c1ccc(O)c2ncccc12 | -1.06 |
| O=C1NC(=O)/C(=C/c2ccc3c(c2)OC(F)(F)O3)S1 | -0.926 |
| CN1CCCN=C1/C=C/c1cccs1 | 0.415 |

Test system: not listed separately
Assay: qHTS profiling for inhibitors of Plasmodium falciparum proliferation (AID 504749); note: nearly all actives have a fitted effect of over 60% in size; note: potency is the fitted concentration of half-maximal effect;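 for activity, negative = inhibition: 0% = DMSO vehicle and full inhibition = artemisinin control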
Conditions: P. falciparum in erythrocytes, SYBR Green DNA, 72 h; parasite line A
How it was run: (§1)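 Infected RBCs, 0.3% parasitemia/2.5% Hct final; cpd 72 h, 37 C, 5% CO2; lysis buffer with saponin/triton/SYBR Green I, o/n RT dark; FI 485/535; norm. to artemisinin (0.29 uM) and DMSO.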

| Structure (SMILES) | Potency |
| --- | --- |
| CCCCCCCCCCCCCCCC[N+](C)(C)Cc1ccccc1 | 1.26 µM (active) |
| CCCCCCCCCCCCCC[N+](C)(C)C | 5.01 µM (active) |
| Nc1c2ccccc2nc2ccccc12 | 7.94 µM (active) |
| O=C(Nc1ccc(Cl)cc1)Nc1ccc(Cl)c(Cl)c1 | 3.16 µM (active) |
| CCCCCCCCCCCCCCCC[n+]1ccccc1 | 6.31 µM (active) |
| CN1CCC(Nc2ncc3ncnc(Nc4ccc(F)c(Cl)c4)c3n2)CC1 | 8.91 µM (active) |

Same assay, conditions: P. falciparum in erythrocytes, SYBR Green DNA, 72 h; parasite line B

| Structure (SMILES) | Potency |
| --- | --- |
| CCCCCCCCCCCCCCCC[N+](C)(C)Cc1ccccc1 | 5.62 µM (active) |
| CCCCCCCCCCCCCC[N+](C)(C)C | 7.08 µM (active) |
| Nc1c2ccccc2nc2ccccc12 | 11.2 µM (active) |
| O=C(Nc1ccc(Cl)cc1)Nc1ccc(Cl)c(Cl)c1 | 3.98 µM (active) |
| CCCCCCCCCCCCCCCC[n+]1ccccc1 | 6.31 µM (active) |
| CN1CCC(Nc2ncc3ncnc(Nc4ccc(F)c(Cl)c4)c3n2)CC1 | 10 µM (active) |

Test system: 3D7
Assay: as above
Conditions: P. falciparum in erythrocytes, SYBR Green DNA, 72 h; series mostly up to 28.7 µM; activity, negative = inhibition: at the top concentration
How it was run: as §1

| Structure (SMILES) | activity, negative = inhibition | Potency |
| --- | --- | --- |
| O=S(=O)(O)c1ccc2nc(-c3ccccc3)[nH]c2c1 | -1.53% (inactive) | – |
| CCCCCCCCCCCCCCCC[N+](C)(C)Cc1ccccc1 | – | 3.98 µM (active) |
| CCCCCCCCCCCCCC[N+](C)(C)C | – | 3.98 µM (active) |
| O=C(Nc1ccc(Cl)cc1)Nc1ccc(Cl)c(Cl)c1 | – | 5.01 µM (active) |
| CCCCCCCCCCCCCCCC[n+]1ccccc1 | – | 4.47 µM (active) |
| O=[N+]([O-])c1ccc(O)c2ncccc12 | – | 11.2 µM (active) |
| Nc1ncnc2nc[nH]c12 | 10.4% (inactive) | – |

Test system: 7G8
Assay: as above
Conditions: P. falciparum in erythrocytes, SYBR Green DNA, 72 h; series mostly up to 28.7 µM; activity, negative = inhibition: at the top concentration
How it was run: as §1

| Structure (SMILES) | Potency | activity, negative = inhibition |
| --- | --- | --- |
| CC(NCCC(c1ccccc1)c1ccccc1)c1ccccc1 (configuration not stated) | 2.24 µM (active) | – |
| O=S(=O)(O)c1ccc2nc(-c3ccccc3)[nH]c2c1 | – | -8.35% (inactive) |
| CCCCCCCCCCCCCCCC[N+](C)(C)Cc1ccccc1 | 3.16 µM (active) | – |
| CCCCCCCCCCCCCC[N+](C)(C)C | 2.24 µM (active) | – |
| Nc1c2ccccc2nc2ccccc12 | 3.16 µM (active) | – |
| CN1CCCN(C(c2ccccc2)c2ccc(Cl)cc2)CC1 (configuration not stated) | 8.91 µM (active) | – |
| O=C(Nc1ccc(Cl)cc1)Nc1ccc(Cl)c(Cl)c1 | 0.501 µM (active) | – |
| CCCCCCCCCCCCCCCC[n+]1ccccc1 | 5.01 µM (active) | – |
| Nc1ccc2cc3ccc(N)cc3nc2c1 | 2.24 µM (active) | – |
| CN1CCC(Nc2ncc3ncnc(Nc4ccc(F)c(Cl)c4)c3n2)CC1 | 2.51 µM (active) | – |
| O=[N+]([O-])c1ccc(O)c2ncccc12 | 11.2 µM (active) | – |
| Nc1ncnc2nc[nH]c12 | – | -6.87% (inactive) |
